HT1080NT lethal: kills 2HG-producing HT-1080-NT fibrosarcoma cells; HT-1080-NT fibrosarcoma viability, CellTiter-Glo ATP luminescence, 48 h; Potency, µM (top dose mostly 46.1 µM), for inactives: at the highest dose activity, negative = less viability, most hits filed as cytotoxic; 1.6% of 360,000 active;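 also: NT is the 2HG producing partner of a matched IDH1 knockdown line; 0% = DMSO-treated cells and -100% = media-only wells without cells; nearly all actives have a fitted effect of over 55% in size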
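750 cells/well, RPMI + 5% FBS; 2 h settle, compound pin-transfer, 48 h at 37 degrees C. CellTiter-Glo 10 min RT, luminescence. Normalized to DMSO and media-only wells.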
DT40 TDP1 CPT: DT40-hTDP1 cell growth loss with CPT. chicken DT40 Tdp1-/-;hTDP1 cells + 20 nM CPT, ATP luminescence, 48 h. 12% of 420,000 active. Potency, µM (titrated, usually from 46.2 µM), inactives show top-dose activity change, negative = growth inhibition, most hits filed as inhibitors; also: % is scaled to controls: 0 for no effect and ±100 for the full control effect; nearly all actives have a fitted effect of over 55% in size
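Chicken DT40 Tdp1-/- cells complemented with human TDP1, 400 cells/well, exposed to compounds plus 20 nM camptothecin for at least 48 h at 37 C; viability read as ATP content by CellTiter-Glo luminescence.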
TGFb inhibitor: blocks TGF-b signaling. AID 588855. Potency, µM (titrated, usually from 46.1 µM), for the others: at the top dose activity, negative = inhibition, actives largely listed as inhibitors. HepG2 CAGA-GFP TGF-b/SMAD3 reporter, GFP fluorescence, 18 h; TGF-beta stimulated, 500 pg/mL final. 1.2% of 410,000 active; also: % is scaled to controls: 0 for no effect and ±100 for the full control effect; nearly all actives have a fitted effect of over 65% in size
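HEPG2 CAGA-GFP cells (1000/well, DMEM with 1% FBS) were pre-incubated 2 h at 37 degrees C, given compound by pin tool, then stimulated with TGF-beta at 500 pg/mL final for 18 h before per-cell GFP fluorescence imaging.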
HepG2 viability: HepG2 cytotoxicity, counter-screen for TGF-b inhibitors. Potency, µM (series often up to 46.1 µM), for the others: at the highest dose activity change, negative = cytotoxicity, usual class: cytotoxic. 0.76% of 410,000 active. HepG2 CAGA-GFP viability, ATP luminescence, 18 h. AID 588856
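CellTiter-Glo luminescence gave cytotoxicity after 18 hours at 37 degrees C. The cells were HepG2 CAGA-GFP in 1% FBS DMEM, stimulated with 500 pg/mL TGF-beta after compound addition. %Activity was normalised to no-cell wells (complete cell-killing) and DMSO (no toxicity), and curves were fitted and classified.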
DT40 TDP1 no CPT: qHTS for Inhibitors of human tyrosyl-DNA phosphodiesterase 1 (TDP1): qHTS in cells in absence of CPT. DT40 Tdp1-/- hTDP1 cells, no CPT, ATP luminescence, 48 h. 15% of 420,000 active. Potency, µM (highest dose often 46.2 µM), without a hit: top-dose activity change, negative = growth inhibition, actives largely listed as inhibitors. AID 686978, 2013; also: % is scaled to controls: 0 for no effect and ±100 for the full control effect; nearly all actives have a fitted effect of over 55% in size
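Chicken DT40 Tdp1-/- cells complemented with human TDP1, screened without camptothecin (DMSO vehicle only), 400 cells/well. Compounds pin-transferred, cells incubated at 37 °C for at least 48 hr. Growth read as ATP-dependent luminescence (CellTiter-Glo, 30 min at RT).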
HT1080 IDH1KD tx: toxicity to HT-1080 IDH1 knockdown cells (counter line); Potency, µM (series often up to 46.1 µM), inactives show top-dose activity, negative = toxicity, usual class: cytotoxic; HT-1080 IDH1 knockdown viability, ATP luminescence, 48 h; 2% of 360,000 active;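 also: 0% = DMSO wells and -100% = cell-free medium wells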
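Cytotoxicity counter-line: IDH1KD HT-1080, 48 h, CellTiter-Glo. Curves classed by r2, magnitude and activity.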
* hit, by the source's call; ? = inconclusive; . = no result shown; ! = repeats disagree. This is a sample that favours compounds with a hit; in the whole collection about 17% have one here. Calls follow the shape of the dose curve; as a rule, active = well fitted curve in the direction sought with a large enough effect; inconclusive = small, poorly fitted or top-dose-only effect, or another doubt; inactive = no such curve, though single readings can be large; an effect the other way counts as inactive or inconclusive. Potency is read from the fitted curve at half-maximal effect.

SMILES	HT1080NT lethal	DT40 TDP1 CPT	TGFb inhibitor	HepG2 viability	DT40 TDP1 no CPT	HT1080 IDH1KD tx
CCOc1ccc(C2c3cc(OCC)c(OCC)cc3CC(=O)N2c2ccc(C(=O)O)cc2)cc1OCC (stereo unspecified)	.	-12.7%	3.3%	4.3%	3.2%	.
O=C(CN1C(=O)C2(SCC(=O)N2c2ccc(F)cc2)c2ccccc21)NC1CCCCC1 (stereo unspecified)	.	-23.4%	-3.4%	0.9%	-21.2%	.
CCNc1nc2c(c(=O)n(C)c(=O)n2C)n1Cc1ccc(F)cc1	.	2.06µM*	?	-24.9%	1.03µM*	.
Cc1cccc(N2CCN(C(=O)c3cnn(-c4ccccc4)c3C3CCN(C(=O)OC(C)(C)C)CC3)CC2)c1C	.	?	-14.9%	-19.4%	16.4µM*	.
COc1ccccc1/C=C/C(=O)OCC(=O)NNC(=O)c1ccccc1	7.4%	-25.1%	9.9%	6.2%	18.4µM*	25.6%
CCCN(Cc1cccs1)C(=O)Nc1cc(Cl)ccc1C	.	?	12.7%	-2.9%	23.1µM*	.
CCCCN1C(=O)C(O)(c2c(C)[nH]c3ccccc23)c2ccccc21 (stereo unspecified)	.	5.8µM*	?	-32.3%	5.8µM*	.
CCOc1cc(CNCCN2CCOCC2)ccc1OCc1ccccc1Cl	?	?	5.5%	-20.1%	18.4µM*	?
COc1ccccc1OCC(=O)Nc1cc(S(=O)(=O)N2CCOCC2)ccc1N1CCCCC1	20.4%	18.4µM*	-26.6%	-0.8%	14.6µM*	3.3%
COc1ccc(C(CNC(=O)COc2ccc(F)cc2Cl)N2CCCCC2)cc1 (stereo unspecified)	18.0%	23.1µM*	15.1%	18.9%	20.6µM*	9.5%
COc1ccc(NC(=O)c2ccc3c(=O)n(Cc4ccco4)c(=S)[nH]c3c2)c(OC)c1	-0.3%	?	0.1%	-20.9%	12.6µM*	-4.6%
COc1ccc(N2CCN(C(=O)c3cccnc3)CC2)c([N+](=O)[O-])c1	-0.4%	23.6%	-6.1%	-10.1%	-8.9%	-0.6%
CN(C(=O)c1cccc(NC(=O)Cc2ccc(NC(=O)C3CCCN(C(=O)C4CCCCC4)C3)cc2)c1)C1CCC1 (stereo unspecified)	8.9%	?	-21.3%	-0.8%	?	7.5%
COc1ccc(CC(=O)Nc2nn(C)c3nc4c(C)cccc4cc23)cc1	11.3%	-25.8%	0.0%	-40.4%	?	0.2%
Cc1nc2ccn(Cc3ccccc3)c(=O)c2cc1C(=O)N1CCN(c2ccc(F)cc2)CC1	-12.8%	?	-25.7%	-16.6%	?	-5.4%
CCN(CC)Cc1c(O)ccc2c([N+](=O)[O-])c(C)n(-c3ccc(OC)cc3)c12	?	7.31µM*	-6.1%	0.1%	16.4µM*	?
O=C(COC(=O)/C=C/c1ccc(F)cc1)NCc1ccco1	6.2%	9.6%	6.1%	0.6%	4.6%	1.9%
O=C(O)c1ccccc1NC(=O)C1CCN(S(=O)(=O)c2cccc3nsnc23)CC1	6.2%	-20.3%	-3.8%	-57.4%	16.4µM*	-1.7%
COC(=O)c1ccc2nc(-c3ccc(Cl)cc3)c(Cc3ccc(OC)cc3C)n2c1	15.2%	?	.	.	?	14.2%
COc1ccc(Oc2nc(-c3ccncc3)nc3ccccc23)cc1	?	-2.8%	0.3%	-1.4%	?	0.5%
CC1(C)CC(=O)C(C=NCCO)=C(O)C1	26.1%	18.4µM*	1.2%	9.7%	?	16.5%
O=C(NCCNC(=O)c1cc(Cl)ccc1Cl)c1cnccn1	-5.5%	-5.2%	1.7%	4.6%	-7.0%	12.4%
CCOC(=O)C(C(=O)OCC)N(Cc1cc(OC)ccc1OC)C(=O)C1CC(CO[Si](C)(C)C(C)(C)C)=CN1C(=O)OC(C)(C)C (stereo unspecified)	.	.	2.6%	-12.2%	.	.
CCC/C(O)=C1\C(=O)CC(c2ccccc2)CC1=NC(C)C(=O)O (stereo unspecified)	16.9%	21.2%	?	-6.7%	-12.5%	14.6%
CC(Cn1cncn1)C(=O)N1CCN(S(=O)(=O)c2ccccc2)CC1 (stereo unspecified)	3.6%	-4.5%	-0.8%	0.5%	1.0%	1.2%
SMILES	HT1080NT lethal	DT40 TDP1 CPT	TGFb inhibitor	HepG2 viability	DT40 TDP1 no CPT	HT1080 IDH1KD tx
C#Cc1ccc([C@@H]2C=C(C(=O)N3CCN(Cc4ccccc4)CC3)O[C@H](OCC)[C@H]2CCCO)cc1	-0.5%	?	-30.4%	-11.2%	23.1µM*	0.4%
CCN(C(=O)COC(=O)/C=C/c1ccco1)C1CCCCC1	0.8%	1.0%	-7.2%	-2.9%	-15.2%	-1.4%
CCCc1ccc(C(=O)NNc2ccccc2F)cc1	?	-13.0%	-5.7%	-8.7%	-3.5%	6.51µM*
C(=C1c2ccccc2-c2ccccc21)c1ccccn1	-19.0%	?	0.0%	-16.6%	13µM*	?
COc1ccccc1CCC(=O)Nc1cccc(S(=O)(=O)N2CCCC2)c1	-13.6%	?	-18.9%	-7.7%	?	-20.8%
CCOc1cc2c(cc1OCC)C(CC(=O)OC)N(C(=O)Nc1cc(OC)ccc1OC)CC2 (stereo unspecified)	.	20.6µM*	?	-16.2%	14.6µM*	.
Cc1cccc(C(=O)NCC(=O)OCc2cc(=O)n3nc(C)sc3n2)c1	.	-1.0%	-19.9%	-0.2%	3.3%	.
Cc1cc(Nc2cc(Cl)cc(Cl)c2)nc(N)n1	-4.6%	?	-18.3%	-20.3%	10.3µM*	-2.6%
Cc1ccc(NC(=O)C2CCN(C(=O)N3CCOc4ccccc43)CC2)cc1	-1.3%	?	-4.1%	0.8%	?	-4.3%
Cc1ccc(C)c(NC(=O)C2CCCN(c3ncnc4onc(C)c34)C2)c1 (stereo unspecified)	.	11.6µM*	10.1%	-9.6%	10.3µM*	.
COc1ccc(-c2nnc(-c3cccnc3)o2)cc1OC	2.6%	11.6µM*	-9.8%	2.3%	?	-3.0%
CCOC(=O)c1c(-c2ccc(OC)cc2)csc1NC(=O)COc1ccc2c(C)cc(=O)oc2c1	9.0%	23.1µM*	0.4%	0.4%	16.4µM*	16.2%
CC(=O)c1ccc(NS(=O)(=O)c2ccc(-c3cnc(C4CC4)o3)cc2)cc1	-13.7%	-29.5%	-18.5%	-19.7%	?	-11.5%
Cc1cc(C)cc(OCC(=O)N(Cc2cccs2)c2ccc(Cl)cc2)c1	.	?	?	-20.7%	?	.

Source: PubChem BioAssay (National Center for Advancing Translational Sciences (NCATS))
